Screens: PubChem BioAssay, National Center for Advancing Translational Sciences (NCATS)
A selection: hits, their analogues and other compounds. The true share with any hit is near 21%.
DT40 TDP1 CPT: DT40-hTDP1 cell growth loss with CPT | chicken DT40 Tdp1-/-;hTDP1 cells + 20 nM CPT, ATP luminescence, 48 h | Potency, µM (highest dose often 46.2 µM), most hits filed as inhibitors | 12% of 420,000 active; also: nearly all actives have a fitted effect of over 55% in size
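Cell growth measured by CellTiter-Glo luminescence after a minimum 48 h, 37 C compound exposure with 20 nM CPT in Tdp1-knockout DT40 cells stably expressing hTDP1, seeded 400/well; qHTS titration format.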
DRD3 agonist: activates the human D3 dopamine receptor; P35462; D3R DiscoveRx beta-arrestin cells, luminescence, 90 min; max activation, %; 0.58% of 410,000 active; AID 652048; in the data active = max activation above about 30%
Target sequence (P35462 whole entry, looked up): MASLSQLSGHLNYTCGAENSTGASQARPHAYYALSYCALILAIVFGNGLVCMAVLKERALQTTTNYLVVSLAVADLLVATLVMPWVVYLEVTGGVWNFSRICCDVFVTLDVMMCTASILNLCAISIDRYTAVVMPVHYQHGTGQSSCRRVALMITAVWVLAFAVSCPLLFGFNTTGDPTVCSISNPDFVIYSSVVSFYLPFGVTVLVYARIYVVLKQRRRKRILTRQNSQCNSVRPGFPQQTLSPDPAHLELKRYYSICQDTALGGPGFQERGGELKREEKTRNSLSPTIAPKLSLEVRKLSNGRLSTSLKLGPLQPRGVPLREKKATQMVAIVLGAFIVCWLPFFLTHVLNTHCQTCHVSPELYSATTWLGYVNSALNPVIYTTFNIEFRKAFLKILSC
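Agonist mode: compounds and dopamine controls were applied to plated cells for 90 min at 37 degrees C after an overnight attachment at 1500 cells/well. Luminescent read-out followed 30 - 60 minutes at room temperature with DiscoveRx detection reagent.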
IL1B secr inh: inhibitors of inflammasome signaling (IL-1 beta secretion) | THP-1 LPS/ATP IL-1B secretion, AlphaLISA, 16 h; hits give low values | 4.7% of 360,000 active | activity change, % at 57.5 µM; in the data active = activity change below about -50%; inconclusive = mostly about -30% to -49%
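Secreted IL-1B measured by AlphaLISA bead assay after 16 h compound exposure of THP-1 cells; compounds (final up to 57.5 uM) added 1 h before LPS (250 ng/mL) and ATP (1.25 mM) stimulation; lower signal means less secretion.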
ClpP mod: qHTS Assay for Activators of ClpP; purified B. subtilis ClpP, FRET peptide cleavage, 20 min; Potency, µM (titrated, usually from 57.5 µM); 1.9% of 340,000 active; active = well fitted falling curve with a large enough effect; inconclusive = small, poorly fitted or top-dose-only effect; inactive = no such curve, though single readings can be large or run the other way; also: the source files actives as falling curves though it sought activators and does not explain the sign; nearly all actives have a fitted effect of over 65% in size
Target sequence (P80244 whole entry, looked up): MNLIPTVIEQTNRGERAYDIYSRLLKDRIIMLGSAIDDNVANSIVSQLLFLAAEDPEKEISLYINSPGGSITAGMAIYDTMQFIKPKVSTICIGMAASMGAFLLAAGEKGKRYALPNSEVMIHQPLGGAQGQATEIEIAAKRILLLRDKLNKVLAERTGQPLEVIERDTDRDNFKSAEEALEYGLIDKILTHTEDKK
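Purified B. subtilis ClpP, 10 microg/mL final in Tris/HCl pH8 with KCl, BSA, glycerol and Tween-20, cleaved an Abz/nitrotyrosine-quenched decapeptide. Fluorescence (ex 320, em 430) was read at 0 and 20 min at room temperature. Delta was normalized to 5.8 microM ADEP and DMSO/no-enzyme controls.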
DRD3 antagonist: antagonists of human D3 dopamine receptor | AID 652054 | P35462 | max response, negative = inhibition, % | D3R cells, DiscoveRx beta-arrestin luminescence, antagonist mode; hits give low values | 2.5% of 360,000 active; in the data active = max response below about -50%; inconclusive = no clear call, values can overlap the other calls
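Cells plated overnight at 1500 cells/well, then exposed to library compounds with dopamine controls for 90 minutes at 37 degrees C. DiscoveRx reagent added for 30–60 minutes at room temperature; luminescence read, quantitative HTS format.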
DT40 TDP1 no CPT: qHTS for Inhibitors of human tyrosyl-DNA phosphodiesterase 1 (TDP1): qHTS in cells in absence of CPT. 15% of 420,000 active. AID 686978, 2013. Potency, µM (doses to about 46.2 µM), most hits filed as inhibitors. DT40 Tdp1-/- hTDP1 cells, no CPT, ATP luminescence, 48 h; also: nearly all actives have a fitted effect of over 55% in size
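DT40 Tdp1-/-;hTDP1 cells, no CPT (DMSO vehicle only), 400 cells/well; compounds pin-transferred; ≥48 hr, 37 °C; CellTiter-Glo 30 min RT dark, luminescence read.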
Numbers stand for hits; - = inactive; ? = inconclusive; . = not tested or not shown; [ ] = remark or other dose. Unless noted, calls follow the shape of the dose curve; as a rule, active = well fitted inhibition curve with a large enough effect; inconclusive = small, poorly fitted or top-dose-only effect; inactive = flat fitted curve, though single readings scatter.

SMILES | DT40 TDP1 CPT | DRD3 agonist | IL1B secr inh | ClpP mod | DRD3 antagonist | DT40 TDP1 no CPT
CCOC(=O)N1CCN(C(=O)CN(c2ccccc2F)S(=O)(=O)c2ccc(C)cc2)CC1 | ? | - | . | - | . | ?
O=C(c1cccc(S(=O)(=O)NCCOc2ccccc2)c1)N1CCN(c2ncccn2)CC1 | 26µM | - | - | - | - | 23µM
CCc1nc2c(OCCc3cccc(OC)c3)cccn2c1N(C=O)Cc1ccc(OC)cc1 | 18µM | - | - | - | - | ?
Cc1ccc(Nc2c(-c3ccccn3)nc3cccc(C)n23)cc1 | 2.59µM | - | ? | - | -81.8 | 2.06µM
C=CC[C@H](CC(=O)OC(C)(C)C)C(=O)OC[C@@H]1CCCN1C(=O)[C@H](CC=C)CC(=O)N[C@H](CO)Cc1ccccc1 | 26µM | - | - | - | - | ?
CCOC(=O)Nc1ccc2c(CNC(C)c3ccccc3OC)cc(=O)oc2c1 (stereo not drawn) | ? | - | - | . | - | 23µM
Cc1ccc(S(=O)(=O)N2CCN(Cc3cc(=O)n4nc(-c5ccccc5Cl)sc4n3)CC2)cc1 | - | - | . | - | . | -
CC1CN(Cc2cccn2-c2cccnc2)Cc2cc(Cl)ccc2O1 (stereo not drawn) | -[9.04 µM] | . | . | . | . | 18.4µM
c1ccc2c(c1)Cc1cc3ccccc3nc1-2 | ? | - | - | . | - | 21µM
Cc1ccc2[nH]c(=O)c(CN(Cc3ccccc3)Cc3nnnn3Cc3ccco3)cc2c1 | 8.9µM | . | . | - | . | ?
Cc1ccc(C2c3[nH]c4ccccc4c3C[C@H]3C(=O)N(c4ccccc4C(=O)NCCN4CCOCC4)C(=O)N23)cc1 (stereo partly drawn) | - | - | - | - | - | -
COc1cccc(C2C(C(N)=O)=C(C)Nc3ncnn32)c1 (stereo not drawn) | - | - | . | - | . | -
O=C(NCc1cccs1)c1ccc2c(c1)N(Cc1cccc(F)c1)C(=O)c1ccccc1S2 | - | - | . | - | . | -
CCc1nc2ccc(C(=O)N(CC)CCN(C)C)cn2c1N(C)CCCc1ccccc1 | ? | - | ? | - | - | ?
COc1c(C)cccc1C(=O)Nc1ccc(Cl)c(-c2nc3cc(C)ccc3o2)c1 | 15µM | - | . | 25µM | . | 9.2µM
COc1cc(OC)cc(-c2nnc(SCC(=O)c3ccc([N+](=O)[O-])cc3)o2)c1 | . | - | . | - | . | .
Cc1ccc2c(c1)CN(CCNC(=O)c1cccc(Cn3cccn3)c1)CC(C)O2 (stereo not drawn) | -[9.04 µM] | . | . | . | . | -
Cc1cc(C)c(S(=O)(=O)NCCc2sc(-c3cccnc3)nc2C)c(C)c1 | . | - | . | - | . | .
COc1ccc(O)c(CN2CCC3(CCC(CNC(=O)C4CCCO4)O3)CC2)c1 (stereo not drawn) | -[9.04 µM] | . | . | . | . | -
C/C(=N\NC1=NCCN1)c1ccccc1 | - | - | - | - | - | ?
Fc1ccc(-c2nnc(NC3=NCCCCC3)o2)cc1 | ? | - | - | - | - | 13µM
CNC(=O)C(=O)NCCN1CCN(C(=O)c2ccc([N+](=O)[O-])cc2)CC1 | - | - | - | . | - | -
CCCCN1CCCc2cc(CN(CCCN3CCOCC3)C(=O)Nc3ccc(CC)cc3)ccc21 | ? | - | . | - | . | 21µM
Cc1ccc(S(=O)(=O)c2cn(CC(=O)Nc3ccccc3C)c3cc4c(cc3c2=O)OCO4)cc1 | - | - | . | - | . | -
C/C(=N/Nc1nc(C)c(C)s1)c1cccc([N+](=O)[O-])c1 | 15µM | - | - | - | ? | 23µM
SMILES | DT40 TDP1 CPT | DRD3 agonist | IL1B secr inh | ClpP mod | DRD3 antagonist | DT40 TDP1 no CPT
CCOc1cc(N2CCOCC2)c(OCC)cc1NC(=O)COC(=O)[C@@H]1CCCN1S(=O)(=O)c1ccccc1F | ? | - | - | . | - | ?
Cc1noc(C)c1COC(=O)c1cc(S(=O)(=O)N2CCOCC2)ccc1F | - | - | - | - | - | -
CCC(c1ccc(O)c(O)c1)C(CC)c1ccc(O)c(O)c1 (stereo not drawn) | 2.9µM | - | -99 | . | - | 1.8µM
CCOC(=O)c1c(C)[nH]c(C)c1C(=O)COC(=O)COc1ccc(Cl)c(C)c1 | - | - | - | - | - | -
O=C(C1CCN(S(=O)(=O)N2CCOCC2)CC1)N1CCN(c2ccc(F)cc2)CC1 | 8.2µM | - | - | . | - | 10.3µM
Cc1ccc(O)c(N=Cc2sc3ccccc3c2Cl)c1 | ? | - | - | - | - | ?
C/C(=N\NC(=O)COc1ccccc1-c1ccccc1)c1cccnc1 | ? | - | - | . | - | 21µM
O=C(NCCc1nnc2n1CCN(Cc1ccc(F)c(F)c1)CC2)c1ccoc1 | - | . | . | . | . | -
COc1ccc(NC(=O)Cn2nc3c(cc2=O)CCCC3)cc1Cl | - | - | . | - | . | -
Cc1ccccc1-c1noc(-c2cc3ccccc3oc2=O)n1 | - | - | . | - | . | ?
Cc1cc(C)c(S(=O)(=O)N2CCCCC2)c(C)c1N(C)S(=O)(=O)c1ccccc1 | 11.6µM | - | ? | - | - | ?
O=C(NCCc1ccccc1Cl)c1ccc2c(c1)nc1n2CCOC1 | - | - | . | - | . | -
O=C(NCc1ccc2c(c1)OCO2)c1c(-c2ccccc2)sc2ccccc12 | ? | 67 | - | - | - | ?
COc1ccccc1-n1cnc(N)c1C(C)=O | - | - | - | - | - | -
COc1ccc2cc(S(=O)(=O)N3CCCC(C)C3)ccc2c1 (stereo not drawn) | ? | - | ? | . | - | 23.1µM
COC(=O)c1ccccc1NC(=O)c1cc(=O)c2ccc(C)c(C)c2o1 | - | - | . | - | . | -
CCN(CC)S(=O)(=O)c1cc(C(=O)OC(C)C(=O)NCc2ccco2)ccc1C (stereo not drawn) | ? | - | - | - | - | ?
CCc1nn(CC(=O)NCCc2ccc(OC)c(OC)c2)c(=O)c2cc3occc3n12 | ? | - | . | - | . | -
Cc1oc2cc(O)ccc2c(=O)c1-c1cnn(-c2ccccc2)c1 | - | - | - | 32µM | - | ?
Cc1cc(C(C)(C)C)ccc1OCCN1CCCC1 | - | - | - | - | -64 | ?
O=C(NCc1ccccc1)N(Cc1cc2cc3c(cc2[nH]c1=O)OCO3)CC1CCCO1 (stereo not drawn) | - | - | - | 28µM | - | ?
Cc1ccc(CNC(=O)C2CCCN(Cc3nc(-c4cccc(C)c4)oc3C)C2)cc1 (stereo not drawn) | 18µM | - | . | - | . | ?
Cc1ccc(-c2noc(-c3ccoc3C)n2)cc1 | - | - | - | . | - | ?
